Measurements as given in the supplement of paper PMC10849652.
Of roughly 8,800 targets only a part is listed; those with a hit were picked by preference. About 0.5% of all pairs of compound and target were hits. Values without a mark were called inactive.

UniProt Q92989, sequence (Q92989 whole entry, looked up): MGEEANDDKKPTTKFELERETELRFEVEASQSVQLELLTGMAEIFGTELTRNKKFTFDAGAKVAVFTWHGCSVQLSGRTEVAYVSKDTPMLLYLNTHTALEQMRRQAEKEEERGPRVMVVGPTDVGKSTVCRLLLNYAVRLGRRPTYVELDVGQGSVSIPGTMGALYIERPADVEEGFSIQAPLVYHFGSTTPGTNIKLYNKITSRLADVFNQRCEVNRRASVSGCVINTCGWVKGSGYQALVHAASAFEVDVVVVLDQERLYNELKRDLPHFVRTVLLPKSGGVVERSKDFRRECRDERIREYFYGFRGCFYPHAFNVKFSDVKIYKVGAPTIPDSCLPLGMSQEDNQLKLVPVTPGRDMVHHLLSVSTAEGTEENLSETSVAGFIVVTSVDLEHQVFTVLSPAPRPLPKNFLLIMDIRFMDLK
UniProt Q9H2P9, sequence (Q9H2P9 whole entry, looked up): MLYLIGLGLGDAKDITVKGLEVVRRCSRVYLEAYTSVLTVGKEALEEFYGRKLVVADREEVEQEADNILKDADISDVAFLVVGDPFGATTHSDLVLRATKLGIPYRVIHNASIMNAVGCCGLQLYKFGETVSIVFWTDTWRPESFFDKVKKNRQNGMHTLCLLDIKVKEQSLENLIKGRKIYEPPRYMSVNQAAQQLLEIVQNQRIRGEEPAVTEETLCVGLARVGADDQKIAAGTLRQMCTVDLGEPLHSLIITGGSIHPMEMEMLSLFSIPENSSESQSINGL
UniProt P61923, sequence (P61923 whole entry, looked up): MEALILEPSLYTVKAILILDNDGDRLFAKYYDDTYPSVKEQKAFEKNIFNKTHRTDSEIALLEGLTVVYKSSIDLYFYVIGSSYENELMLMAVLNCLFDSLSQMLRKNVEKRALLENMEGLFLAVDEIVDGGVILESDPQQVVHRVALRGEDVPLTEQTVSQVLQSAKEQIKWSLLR
UniProt Q99766, sequence (Q99766 whole entry, looked up): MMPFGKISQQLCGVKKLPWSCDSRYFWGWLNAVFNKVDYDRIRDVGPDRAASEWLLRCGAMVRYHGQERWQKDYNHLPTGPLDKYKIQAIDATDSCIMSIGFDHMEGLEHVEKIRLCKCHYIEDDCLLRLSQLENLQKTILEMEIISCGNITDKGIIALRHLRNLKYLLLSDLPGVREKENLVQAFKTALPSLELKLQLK
UniProt P50570, sequence (P50570 whole entry, looked up): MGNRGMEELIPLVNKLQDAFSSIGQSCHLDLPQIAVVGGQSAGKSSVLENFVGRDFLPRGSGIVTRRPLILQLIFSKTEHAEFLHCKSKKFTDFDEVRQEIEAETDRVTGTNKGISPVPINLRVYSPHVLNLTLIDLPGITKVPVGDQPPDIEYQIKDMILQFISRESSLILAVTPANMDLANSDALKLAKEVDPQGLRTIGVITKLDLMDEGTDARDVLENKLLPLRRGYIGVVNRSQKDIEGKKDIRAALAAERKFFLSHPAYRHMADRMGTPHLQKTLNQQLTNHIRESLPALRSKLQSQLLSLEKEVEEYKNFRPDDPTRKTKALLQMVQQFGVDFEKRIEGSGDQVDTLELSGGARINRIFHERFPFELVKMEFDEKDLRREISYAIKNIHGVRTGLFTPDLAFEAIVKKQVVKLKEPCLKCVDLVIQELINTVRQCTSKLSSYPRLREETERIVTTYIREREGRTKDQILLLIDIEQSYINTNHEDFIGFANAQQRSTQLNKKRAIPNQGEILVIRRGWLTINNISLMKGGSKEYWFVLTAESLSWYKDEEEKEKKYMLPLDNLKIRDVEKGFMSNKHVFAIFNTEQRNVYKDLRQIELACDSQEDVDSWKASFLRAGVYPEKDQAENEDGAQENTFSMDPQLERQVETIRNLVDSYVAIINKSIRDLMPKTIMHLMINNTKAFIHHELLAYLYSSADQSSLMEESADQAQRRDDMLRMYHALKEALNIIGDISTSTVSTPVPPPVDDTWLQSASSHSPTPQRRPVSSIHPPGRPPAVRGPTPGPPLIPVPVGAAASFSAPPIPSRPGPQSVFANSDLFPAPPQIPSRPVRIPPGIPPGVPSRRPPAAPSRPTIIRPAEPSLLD
UniProt Q8NF50, sequence (Q8NF50 whole entry, looked up): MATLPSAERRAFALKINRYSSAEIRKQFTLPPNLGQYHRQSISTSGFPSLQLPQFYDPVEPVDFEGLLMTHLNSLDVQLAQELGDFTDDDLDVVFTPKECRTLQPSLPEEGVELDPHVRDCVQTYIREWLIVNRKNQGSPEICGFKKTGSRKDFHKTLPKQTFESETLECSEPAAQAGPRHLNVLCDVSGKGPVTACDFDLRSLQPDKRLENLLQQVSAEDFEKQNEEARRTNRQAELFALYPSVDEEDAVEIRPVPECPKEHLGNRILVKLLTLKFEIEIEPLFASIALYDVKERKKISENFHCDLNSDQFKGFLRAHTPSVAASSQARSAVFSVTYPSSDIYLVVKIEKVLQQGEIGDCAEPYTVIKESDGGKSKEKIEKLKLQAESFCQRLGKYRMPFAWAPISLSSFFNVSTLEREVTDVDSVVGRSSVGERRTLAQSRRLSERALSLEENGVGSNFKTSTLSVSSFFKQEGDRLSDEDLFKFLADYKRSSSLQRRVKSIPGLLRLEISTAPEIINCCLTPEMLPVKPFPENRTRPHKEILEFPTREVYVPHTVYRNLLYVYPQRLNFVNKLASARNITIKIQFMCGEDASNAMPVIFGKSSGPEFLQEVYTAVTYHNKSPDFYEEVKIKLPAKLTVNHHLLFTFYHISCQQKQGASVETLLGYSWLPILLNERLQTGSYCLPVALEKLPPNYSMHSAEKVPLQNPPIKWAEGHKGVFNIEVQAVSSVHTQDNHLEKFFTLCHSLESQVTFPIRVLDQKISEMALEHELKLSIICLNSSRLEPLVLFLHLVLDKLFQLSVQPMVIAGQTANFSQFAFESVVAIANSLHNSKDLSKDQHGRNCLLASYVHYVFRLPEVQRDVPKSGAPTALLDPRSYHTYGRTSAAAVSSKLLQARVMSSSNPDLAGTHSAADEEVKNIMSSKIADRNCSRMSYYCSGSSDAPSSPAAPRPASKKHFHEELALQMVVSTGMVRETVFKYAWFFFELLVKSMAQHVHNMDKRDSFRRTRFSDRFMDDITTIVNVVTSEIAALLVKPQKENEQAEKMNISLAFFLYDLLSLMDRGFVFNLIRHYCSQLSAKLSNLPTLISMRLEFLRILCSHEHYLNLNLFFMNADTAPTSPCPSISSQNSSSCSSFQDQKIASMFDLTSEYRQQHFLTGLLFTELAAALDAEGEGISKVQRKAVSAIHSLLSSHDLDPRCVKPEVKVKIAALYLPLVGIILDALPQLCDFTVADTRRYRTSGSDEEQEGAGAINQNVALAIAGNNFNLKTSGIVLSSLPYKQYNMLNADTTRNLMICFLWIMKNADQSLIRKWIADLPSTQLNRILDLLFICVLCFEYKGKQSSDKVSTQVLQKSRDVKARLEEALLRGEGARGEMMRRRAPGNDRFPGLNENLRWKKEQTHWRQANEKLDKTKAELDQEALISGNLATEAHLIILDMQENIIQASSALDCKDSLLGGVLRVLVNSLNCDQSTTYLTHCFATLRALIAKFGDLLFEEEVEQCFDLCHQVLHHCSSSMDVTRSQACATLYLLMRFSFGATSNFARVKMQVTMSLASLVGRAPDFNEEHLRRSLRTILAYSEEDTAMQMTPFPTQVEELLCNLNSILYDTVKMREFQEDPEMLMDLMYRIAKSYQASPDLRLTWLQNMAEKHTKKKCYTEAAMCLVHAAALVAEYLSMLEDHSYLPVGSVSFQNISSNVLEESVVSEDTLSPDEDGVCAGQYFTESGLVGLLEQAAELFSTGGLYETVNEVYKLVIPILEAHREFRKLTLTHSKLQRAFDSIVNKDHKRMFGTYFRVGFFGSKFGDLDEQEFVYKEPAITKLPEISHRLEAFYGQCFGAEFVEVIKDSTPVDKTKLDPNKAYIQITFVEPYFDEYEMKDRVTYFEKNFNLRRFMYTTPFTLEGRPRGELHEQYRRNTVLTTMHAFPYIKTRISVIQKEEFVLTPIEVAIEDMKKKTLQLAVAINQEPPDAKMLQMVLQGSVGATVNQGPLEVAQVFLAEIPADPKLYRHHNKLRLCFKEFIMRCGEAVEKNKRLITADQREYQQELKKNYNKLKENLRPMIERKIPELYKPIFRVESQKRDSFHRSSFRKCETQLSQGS
UniProt Q9Y6M4, sequence (Q9Y6M4 whole entry, looked up): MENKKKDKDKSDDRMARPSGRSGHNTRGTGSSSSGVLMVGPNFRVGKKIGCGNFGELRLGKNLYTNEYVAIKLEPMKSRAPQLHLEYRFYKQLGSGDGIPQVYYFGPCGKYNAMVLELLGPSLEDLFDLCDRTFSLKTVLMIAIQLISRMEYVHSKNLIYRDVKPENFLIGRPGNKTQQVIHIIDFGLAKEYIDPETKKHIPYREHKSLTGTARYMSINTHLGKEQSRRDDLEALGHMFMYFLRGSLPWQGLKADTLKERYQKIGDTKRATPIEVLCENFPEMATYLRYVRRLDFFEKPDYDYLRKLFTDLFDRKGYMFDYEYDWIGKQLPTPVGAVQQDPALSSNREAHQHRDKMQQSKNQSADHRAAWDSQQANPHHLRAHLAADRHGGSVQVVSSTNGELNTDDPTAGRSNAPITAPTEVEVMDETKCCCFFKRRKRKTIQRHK
UniProt Q99828, sequence (Q99828 whole entry, looked up): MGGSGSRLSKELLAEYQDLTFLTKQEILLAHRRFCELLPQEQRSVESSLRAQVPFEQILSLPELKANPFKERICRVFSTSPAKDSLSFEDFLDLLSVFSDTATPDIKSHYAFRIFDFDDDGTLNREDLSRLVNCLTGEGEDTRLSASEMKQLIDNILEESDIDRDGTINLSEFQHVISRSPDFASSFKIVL
UniProt Q9BY43, sequence (Q9BY43 whole entry, looked up): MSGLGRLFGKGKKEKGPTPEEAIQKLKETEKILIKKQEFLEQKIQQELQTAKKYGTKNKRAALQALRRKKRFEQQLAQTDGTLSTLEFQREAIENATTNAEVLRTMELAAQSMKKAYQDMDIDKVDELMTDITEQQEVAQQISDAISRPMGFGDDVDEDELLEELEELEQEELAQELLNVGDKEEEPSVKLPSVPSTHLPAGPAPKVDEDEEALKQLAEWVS

The targets below were run with C1=CC=C2C(=C1)C3=NNC4=CC=CC(=C43)C2=O (assay: log2 fold change, soluble protein after heating vs DMSO (PISA); higher = thermal stabilisation; K562 lysate, 10 uM; active = over 0.2 and 3.5 SD of the protein, either way, in both replicates (recomputed)).
Summary of the method: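 To prepare the extract, K562 pellets were dounce-homogenised in PBS pH 7.4 with 1 mM MgCl2, giving crude material at 1 mg/mL protein. This was treated with 10 μM compound for 30 min, then heated in aliquots for 3 min over 48°C-58°C before pooling and addition of NP-40 to 0.5% at 4°C. Centrifugation at 21,000xg for 90 min left soluble protein in the supernatant, which TMTpro 16plex LC-MS/MS quantified with equalised channel sums. Results are log-two fold changes in thermal stability compared with solvent controls, from duplicates.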
In the case of CIB1 (UniProt Q99828), the log2 fold change is reported as 0.02. In the case of COL6A5 (UniProt A8TX70), the log2 fold change is reported as 0.014. In the case of DFFB (UniProt O76075), the log2 fold change is reported as 0. CSNK1G3 (UniProt Q9Y6M4) was tested, and the log2 fold change was 0.234. DNM2 (UniProt P50570) was tested, and the log2 fold change was -0.049. In the case of COPZ1 isoform 4 (UniProt P61923), the log2 fold change is reported as 0. DPH5 isoform 5 (UniProt Q9H2P9) was tested, and the log2 fold change was 0.046. COQ9 (UniProt O75208) was tested, and the log2 fold change was -0.029. DLD (UniProt P09622) gave a log2 fold change of 0.007. In the case of CLP1 (UniProt Q92989), the log2 fold change is reported as 0.034. DMAC2L (UniProt Q99766) was tested, and the log2 fold change was -0.066. In the case of DOCK10 (UniProt Q96BY6), the log2 fold change is reported as -0.034. CIAO2A (UniProt Q9H5X1) was tested, and the log2 fold change was -0.007. DNAJC1 (UniProt Q96KC8) was tested, and the log2 fold change was -0.039. DIAPH3 (UniProt Q9NSV4) showed a log2 fold change of -0.066. CNP (UniProt P09543) gave a log2 fold change of -0.004. CHURC1 isoform 2 (UniProt Q8WUH1) was tested, and the log2 fold change was 0.002. CYCS (UniProt P99999) showed a log2 fold change of 0.02. In the case of CSNK2B (UniProt P67870), the log2 fold change is reported as 0.198. Work on DOCK8 (UniProt Q8NF50) yielded a log2 fold change of -0.023. With CRABP2 (UniProt P29373) the log2 fold change was -0.151. Work on DENND6A (UniProt Q8IWF6) yielded a log2 fold change of 0.003. In the case of CHMP4A isoform 2 (UniProt Q9BY43), the log2 fold change is reported as 0.033.
